The results in this text go back to PubChem BioAssay (EPA / NIEHS).

Calls of active or inactive are those of the source. The calls were made as follows: active = hit-call score of the fitted dose curve at least 0.9, where 1 is the maximum; inactive = score below 0.9.

Read-out in one experiment: Human Leukocyte Antigen - DR isotype (HLADR), HLA-DRA (gene 3122)
The experiment in a line: BSK_BE3C_HLADR: BioMAP Diversity Plus: BE3C Assay for Human Leukocyte Antigen - DR isotype (HLADR) Biomarker Activity (AID 2283032). Particulars: primary human bronchial epithelial cells; actives raise or lower the signal. The method, boiled down:
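Primary human bronchial epithelial cells (BE3C); 24 h chemical exposure; HLA-DR by ELISA; bidirectional curve fit vs DMSO baseline.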
Consider `ClC1C(Cl)C(Cl)C(Cl)C(Cl)C1Cl` (stereo not drawn), for which the result was inactive.
For `N#CN`, the outcome was inactive.
Consider `CC1(c2ccc(Oc3ccccc3)cc2)OC(=O)N(Nc2ccccc2)C1=O` (stereo not drawn), for which the result was inactive.
With `CCCN(CCC)c1c([N+](=O)[O-])cc(C(F)(F)F)cc1[N+](=O)[O-]`, the outcome was inactive.
The same measure, in the same setting: the same measure for `COc1cc(OC)nc(NC(=O)NS(=O)(=O)c2cc(NC=O)ccc2C(=O)N(C)C)n1`: “inactive”.
In general, AC50 refers to the concentration at which the activity in the assay is half-maximal. With `O=S(=O)(O)C(F)(F)C(F)(F)C(F)(F)C(F)(F)C(F)(F)C(F)(F)C(F)(F)C(F)(F)F`, the concentration at half-maximal activity (AC50) was 23.1 µM (active) [middle of 8 runs].
On to `N#Cc1c(Cl)c(Cl)c(Cl)c(C#N)c1Cl`, for which the concentration at half-maximal activity (AC50) is 1.7 µM (active).
As to `O=[N+]([O-])c1c(Cl)c(Cl)c(Cl)c(Cl)c1Cl`, the outcome was inactive.

Read-out in the next experiment: Vascular cell adhesion molecule 1 (VCAM1), VCAM1 (gene 7412)
Description: BSK_4H_VCAM1: BioMAP Diversity Plus: 4H Assay for Vascular cell adhesion molecule 1 (VCAM1) Biomarker Activity (AID 2283033).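 As to outcome: cell-surface VCAM-1 protein measured by ELISA.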 The settings on record: primary human endothelial cells (HUVEC); actives raise or lower the signal. The method, boiled down:
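HUVEC, 24 h post-dose; VCAM-1 by ELISA. Bidirectional curve fit vs DMSO baseline. Parallel SRB total-protein stain (0.1% SRB after 10% TCA fixation, 560 nm) for cytotoxicity.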
On to `O=C(O)C(F)(F)C(F)(F)C(F)(F)C(F)(F)C(F)(F)C(F)(F)C(F)(F)F`, for which the outcome was inactive.
On the same count and under the same terms, with `COP(=O)(OC)OC=C(Cl)Cl` the entry was “inactive”.
Regarding `COP(=S)(OC)Oc1ccc([N+](=O)[O-])cc1`, the AC50 is 20.1 µM (active).
In the case of `O=C(NC(=O)c1c(F)cccc1F)Nc1ccc(OC(F)(F)C(F)OC(F)(F)F)c(Cl)c1` (stereo not drawn), the outcome was inactive.
`CCc1ccc(C(=O)NN(C(=O)c2cc(C)cc(C)c2)C(C)(C)C)cc1`: the outcome was inactive.
Same read-out and setting: the same measure for `COC(=O)c1ccccc1S(=O)(=O)NC(=O)N(C)c1nc(C)nc(OC)n1`: “inactive”; for `COC(=O)c1ccccc1CS(=O)(=O)NC(=O)Nc1nc(OC)cc(OC)n1`: “inactive”; for `O=C(O)CCCOc1ccc(Cl)cc1Cl`: “inactive”.
`O=[N+]([O-])/N=C1\NCCN1Cc1ccc(Cl)nc1`: the outcome was inactive.
The same measure, in the same setting: the same measure for `Cc1[nH]c(=O)n(C(C)(C)C)c(=O)c1Cl`: “inactive”.
